Experimental findings from PubChem BioAssay are described below.

In experiment [1] the test system is PRMT1 (protein arginine N-methyltransferase 1). The experiment can be described thus: small molecules binding arginine methyltransferase PRMT1 – biochemical, small-molecule microarray, 635 nm fluorescence, primary screen (AID 1088).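 Also: binding of Prmt1 protein to compounds spotted on small-molecule microarray slides.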 Particulars: higher = more signal.
Experiment [2] in a line: growth effects on S. cerevisiae YJM789 – YJM789 clinical isolate, OD600, 24 h, basal, primary screen (AID 1089).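 Also: growth of clinical yeast isolate S. cerevisiae YJM 789 seeded 1000 cells per well; test concentration not given here.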 Particulars: higher = more signal, called active from +8 up or from −8 down.
Experiment [3] in a line: S. pombe growth modifiers, basal conditions – strain 972, OD600, 24 h, no modulator, primary screen (AID 1090).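 Also: basal condition with compound alone and no growth modifier present; test concentration not given here.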 The conditions noted are these: S. pombe 972 growth, higher = more signal, called active from +8 up or from −8 down.
A short description of experiment [4]: budding yeast growth modifiers under rapamycin – strain BY4716, OD600, 96 h, primary screen (AID 1091). Also: test concentration not given here. The conditions noted are these: S. cerevisiae BY4716 + rapamycin, higher = more signal, called active from +8 up or from −8 down.
Experiment [5] has as its target Torsin-1A-interacting protein 2 (Homo sapiens) (UniProt Q8NFQ8). The experiment can be described thus: small molecules binding lysate-expressed LULL1 – cell lysate, human LULL1 lysate, 635/667 nm fluorescence, primary screen (AID 1092).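 Also: probe is lysate of COS7 cells overexpressing human LULL1; score merges per-feature 667 nm fluorescence with signal-to-noise.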 The conditions noted are these: small-molecule microarray, hLULL1 lysate binding, 635 nm fluorescence; higher = more signal.
A short description of experiment [6]: optical density change of DRC41 E. coli – strain DRC41, OD650, 24 h, E. coli filamentation project, primary screen (AID 1093).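 Also: MC1000 strain lacking acrAB efflux and sulA so SOS filamentation is blocked; test concentration not given here.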 The conditions noted are these: E. coli DRC41 growth, higher = more signal, called active from +8 up or from −8 down.
The nature of experiment [7]: probe aLefty2 binding to arrayed compounds – biochemical, biotinylated probe, 635/667 nm fluorescence, primary screen (AID 1094).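 Also: score merges spot fluorescence near 667 nm with spot signal-to-noise ratio.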 Particulars: small-molecule microarray, higher = more signal.
The subject of experiment [8] is Noggin (protein binding on small-molecule microarray). The experiment can be described thus: small molecules binding Noggin protein – biochemical, 635/667 nm fluorescence, primary screen (AID 1095).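 Also: score merges 667 nm feature fluorescence with signal to noise over triplicate slides.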 Particulars: 635 nm fluorescence, higher = more signal.
The target in experiment [9] is Neurogenic locus notch homolog protein 3 (Homo sapiens) (UniProt Q9UM47). Put plainly: small molecules binding NOTCH3 protein – biochemical, 635/667 nm fluorescence, primary screen (AID 1096). The conditions noted are these: small-molecule microarray, 635 nm fluorescence, higher = more signal.
The nature of experiment [10]: probe aEGFR binding to arrayed compounds – biochemical, biotinylated probe, 635/667 nm fluorescence, primary screen (AID 1097).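 Also: probe is a biotinylated anti-EGFR antibody binding compounds printed on slides; score combines fluorescence near 667 nm and signal to noise of each spot.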 The conditions noted are these: small-molecule microarray, higher = more signal.
The subject of experiment [11] is Plasmodium falciparum Sir2 (PF13_0152, Sir2A). The experiment can be described thus: Plasmodium falciparum Sir2A binding compounds – biochemical, small-molecule microarray, 635 nm fluorescence, primary screen (AID 1098).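 Also: score merges spot fluorescence intensity with its signal-to-noise ratio.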 The conditions noted are these: fluorescence 635 nm, higher = more signal.
Experiment [12] can be described thus: probe aDKK1 binding to arrayed compounds – biochemical, biotinylated probe, 635/667 nm fluorescence, primary screen (AID 1099).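 Also: score merges 667nm spot fluorescence with signal to noise across triplicate slides; reference of the scale not given here.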 The conditions noted are these: small-molecule microarray, higher = more signal.
A short description of experiment [13]: probe aCHRDL2 binding to arrayed compounds – biochemical, biotinylated probe, 635/667 nm fluorescence, primary screen (AID 1100). Particulars: small-molecule microarray, higher = more signal.
A short description of experiment [14]: change in splice reporter luminescence, either direction, cell-based, HEK293, spliceosome inhibition project, primary screen (AID 1101).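 Also: HEK293 cells carrying a splicing-competent luciferase reporter gene; test concentration not given here.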 The conditions noted are these: HEK293 splicing luciferase reporter, 24 h, higher = more signal, called active from +8 up or from −8 down. For orientation: Reporter assays use an easily measured gene product as a stand-in for the process of interest.

Experiment [15] deals with Fibroblast growth factor 10 (Homo sapiens) (UniProt O15520). The experiment can be described thus: compounds binding fibroblast growth factor 10 – biochemical, small-molecule microarray, 635 nm fluorescence, primary screen (AID 1102). The conditions noted are these: FGF10 binding, fluorescence 635 nm, higher = more signal.
Experiment [16] deals with glycogen synthase kinase-3 (GSK3A per assay name; protocol says GSK3B). Put plainly: compounds binding glycogen synthase kinase-3 – biochemical, small-molecule microarray, 635 nm fluorescence, GSK3A, primary screen (AID 1103). Also: the record names both GSK3A and GSK3B. The conditions noted are these: fluorescence 635 nm, higher = more signal.
The target of experiment [17] is Epidermal growth factor receptor (Homo sapiens) (UniProt P00533). The experiment can be described thus: compounds binding epidermal growth factor receptor – biochemical, small-molecule microarray, 635 nm fluorescence, primary screen (AID 1104).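 Also: score merges 667 nm emission intensity with spot signal to noise over triplicate slides.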 Particulars: EGFR binding, higher = more signal.
The target in experiment [18] is Follistatin-related protein 3 (Homo sapiens) (UniProt O95633). The experiment can be described thus: compounds binding follistatin-related protein 3 – biochemical, small-molecule microarray, 635 nm fluorescence, primary screen (AID 1105).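 Also: score merges emission near 667 nm and signal to noise per printed spot across three slides.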 Particulars: FSTL3 binding, higher = more signal.
The target of experiment [19] is Dickkopf-related protein 1 (Homo sapiens) (UniProt O94907). Put plainly: small molecules binding DKK1 protein – biochemical, small-molecule microarray, 635 nm fluorescence scan, primary screen (AID 1106).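 Also: score merges emission near 667 nm with signal to noise over three replicate slides.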 The conditions noted are these: higher = more signal.
Experiment [20] relates to Inhibin beta A chain (activin A). Put plainly: small molecules binding activin A – biochemical, small-molecule microarray, 635 nm fluorescence scan, primary screen (AID 1107).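 Also: mouse activin A protein probed at 4.33 µg/mL on printed slides; score merges bound-protein fluorescence near 667 nm with spot signal-to-noise.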 The conditions noted are these: INHBA, higher = more signal.

Calls of active or inactive are those of the source.

Fibroblast growth factor 10 (Homo sapiens), sequence (O15520 whole entry, looked up): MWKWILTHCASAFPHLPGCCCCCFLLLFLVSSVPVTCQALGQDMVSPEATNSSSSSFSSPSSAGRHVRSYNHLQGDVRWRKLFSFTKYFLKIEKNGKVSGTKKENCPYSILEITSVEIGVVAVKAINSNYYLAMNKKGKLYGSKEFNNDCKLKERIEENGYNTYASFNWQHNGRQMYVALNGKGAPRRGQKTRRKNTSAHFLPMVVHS
Follistatin-related protein 3 (Homo sapiens), sequence (O95633 whole entry, looked up): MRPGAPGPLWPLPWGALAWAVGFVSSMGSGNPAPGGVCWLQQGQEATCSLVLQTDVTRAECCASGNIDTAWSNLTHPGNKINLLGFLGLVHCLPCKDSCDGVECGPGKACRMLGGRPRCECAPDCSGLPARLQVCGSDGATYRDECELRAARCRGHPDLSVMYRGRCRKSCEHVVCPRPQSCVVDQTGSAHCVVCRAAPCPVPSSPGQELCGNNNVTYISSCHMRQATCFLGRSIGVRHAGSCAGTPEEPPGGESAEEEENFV
Dickkopf-related protein 1 (Homo sapiens), sequence (O94907 whole entry, looked up): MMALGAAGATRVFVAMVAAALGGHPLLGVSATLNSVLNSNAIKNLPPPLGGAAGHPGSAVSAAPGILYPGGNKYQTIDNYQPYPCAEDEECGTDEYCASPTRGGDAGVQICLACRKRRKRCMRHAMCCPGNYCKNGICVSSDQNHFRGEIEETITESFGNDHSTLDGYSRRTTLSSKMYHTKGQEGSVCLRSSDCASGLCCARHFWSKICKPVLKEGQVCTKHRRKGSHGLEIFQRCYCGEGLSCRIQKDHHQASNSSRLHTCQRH
Epidermal growth factor receptor (Homo sapiens), sequence (P00533 whole entry, looked up): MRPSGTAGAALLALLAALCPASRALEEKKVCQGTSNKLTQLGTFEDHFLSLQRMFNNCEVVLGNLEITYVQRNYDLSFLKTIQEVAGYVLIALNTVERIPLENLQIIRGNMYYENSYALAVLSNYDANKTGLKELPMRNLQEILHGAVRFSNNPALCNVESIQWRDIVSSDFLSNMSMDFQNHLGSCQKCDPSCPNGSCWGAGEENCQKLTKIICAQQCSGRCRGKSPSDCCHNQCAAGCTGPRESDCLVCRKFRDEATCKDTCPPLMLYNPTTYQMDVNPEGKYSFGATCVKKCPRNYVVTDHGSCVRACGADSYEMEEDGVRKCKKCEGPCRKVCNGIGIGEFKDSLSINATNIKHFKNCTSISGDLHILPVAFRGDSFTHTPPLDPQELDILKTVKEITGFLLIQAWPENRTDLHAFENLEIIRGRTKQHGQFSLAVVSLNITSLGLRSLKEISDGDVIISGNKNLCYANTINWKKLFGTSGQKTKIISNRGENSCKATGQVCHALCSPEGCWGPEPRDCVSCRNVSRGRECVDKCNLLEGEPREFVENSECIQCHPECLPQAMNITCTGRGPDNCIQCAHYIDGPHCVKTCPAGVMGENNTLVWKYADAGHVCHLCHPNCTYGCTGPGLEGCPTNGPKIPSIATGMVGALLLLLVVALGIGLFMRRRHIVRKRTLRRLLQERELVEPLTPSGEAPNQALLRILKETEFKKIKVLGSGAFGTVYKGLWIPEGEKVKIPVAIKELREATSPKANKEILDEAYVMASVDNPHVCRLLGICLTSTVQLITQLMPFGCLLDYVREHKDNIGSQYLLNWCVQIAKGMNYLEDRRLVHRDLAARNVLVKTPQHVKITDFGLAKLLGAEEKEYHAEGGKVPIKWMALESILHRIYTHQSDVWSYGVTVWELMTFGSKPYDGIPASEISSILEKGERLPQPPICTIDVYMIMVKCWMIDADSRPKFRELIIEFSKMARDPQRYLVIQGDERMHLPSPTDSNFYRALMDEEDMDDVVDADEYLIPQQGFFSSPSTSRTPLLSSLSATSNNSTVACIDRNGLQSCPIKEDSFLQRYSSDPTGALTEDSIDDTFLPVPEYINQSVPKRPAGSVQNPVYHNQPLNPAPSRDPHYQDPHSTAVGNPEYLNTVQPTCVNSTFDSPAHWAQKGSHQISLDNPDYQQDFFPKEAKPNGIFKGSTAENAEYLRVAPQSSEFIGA
Torsin-1A-interacting protein 2 (Homo sapiens), sequence (Q8NFQ8 whole entry, looked up): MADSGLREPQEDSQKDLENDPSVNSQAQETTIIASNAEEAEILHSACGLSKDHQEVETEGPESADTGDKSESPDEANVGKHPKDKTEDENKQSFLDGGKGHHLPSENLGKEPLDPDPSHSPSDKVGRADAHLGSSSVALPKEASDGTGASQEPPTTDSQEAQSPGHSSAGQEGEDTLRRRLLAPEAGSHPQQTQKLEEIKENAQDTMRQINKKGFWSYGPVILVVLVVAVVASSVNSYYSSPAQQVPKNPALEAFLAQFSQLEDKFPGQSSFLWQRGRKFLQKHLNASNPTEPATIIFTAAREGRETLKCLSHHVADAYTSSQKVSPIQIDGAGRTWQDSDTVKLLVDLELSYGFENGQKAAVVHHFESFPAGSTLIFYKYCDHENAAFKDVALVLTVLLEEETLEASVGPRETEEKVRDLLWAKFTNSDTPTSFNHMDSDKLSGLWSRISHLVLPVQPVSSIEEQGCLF
Neurogenic locus notch homolog protein 3 (Homo sapiens), sequence (Q9UM47 whole entry, looked up): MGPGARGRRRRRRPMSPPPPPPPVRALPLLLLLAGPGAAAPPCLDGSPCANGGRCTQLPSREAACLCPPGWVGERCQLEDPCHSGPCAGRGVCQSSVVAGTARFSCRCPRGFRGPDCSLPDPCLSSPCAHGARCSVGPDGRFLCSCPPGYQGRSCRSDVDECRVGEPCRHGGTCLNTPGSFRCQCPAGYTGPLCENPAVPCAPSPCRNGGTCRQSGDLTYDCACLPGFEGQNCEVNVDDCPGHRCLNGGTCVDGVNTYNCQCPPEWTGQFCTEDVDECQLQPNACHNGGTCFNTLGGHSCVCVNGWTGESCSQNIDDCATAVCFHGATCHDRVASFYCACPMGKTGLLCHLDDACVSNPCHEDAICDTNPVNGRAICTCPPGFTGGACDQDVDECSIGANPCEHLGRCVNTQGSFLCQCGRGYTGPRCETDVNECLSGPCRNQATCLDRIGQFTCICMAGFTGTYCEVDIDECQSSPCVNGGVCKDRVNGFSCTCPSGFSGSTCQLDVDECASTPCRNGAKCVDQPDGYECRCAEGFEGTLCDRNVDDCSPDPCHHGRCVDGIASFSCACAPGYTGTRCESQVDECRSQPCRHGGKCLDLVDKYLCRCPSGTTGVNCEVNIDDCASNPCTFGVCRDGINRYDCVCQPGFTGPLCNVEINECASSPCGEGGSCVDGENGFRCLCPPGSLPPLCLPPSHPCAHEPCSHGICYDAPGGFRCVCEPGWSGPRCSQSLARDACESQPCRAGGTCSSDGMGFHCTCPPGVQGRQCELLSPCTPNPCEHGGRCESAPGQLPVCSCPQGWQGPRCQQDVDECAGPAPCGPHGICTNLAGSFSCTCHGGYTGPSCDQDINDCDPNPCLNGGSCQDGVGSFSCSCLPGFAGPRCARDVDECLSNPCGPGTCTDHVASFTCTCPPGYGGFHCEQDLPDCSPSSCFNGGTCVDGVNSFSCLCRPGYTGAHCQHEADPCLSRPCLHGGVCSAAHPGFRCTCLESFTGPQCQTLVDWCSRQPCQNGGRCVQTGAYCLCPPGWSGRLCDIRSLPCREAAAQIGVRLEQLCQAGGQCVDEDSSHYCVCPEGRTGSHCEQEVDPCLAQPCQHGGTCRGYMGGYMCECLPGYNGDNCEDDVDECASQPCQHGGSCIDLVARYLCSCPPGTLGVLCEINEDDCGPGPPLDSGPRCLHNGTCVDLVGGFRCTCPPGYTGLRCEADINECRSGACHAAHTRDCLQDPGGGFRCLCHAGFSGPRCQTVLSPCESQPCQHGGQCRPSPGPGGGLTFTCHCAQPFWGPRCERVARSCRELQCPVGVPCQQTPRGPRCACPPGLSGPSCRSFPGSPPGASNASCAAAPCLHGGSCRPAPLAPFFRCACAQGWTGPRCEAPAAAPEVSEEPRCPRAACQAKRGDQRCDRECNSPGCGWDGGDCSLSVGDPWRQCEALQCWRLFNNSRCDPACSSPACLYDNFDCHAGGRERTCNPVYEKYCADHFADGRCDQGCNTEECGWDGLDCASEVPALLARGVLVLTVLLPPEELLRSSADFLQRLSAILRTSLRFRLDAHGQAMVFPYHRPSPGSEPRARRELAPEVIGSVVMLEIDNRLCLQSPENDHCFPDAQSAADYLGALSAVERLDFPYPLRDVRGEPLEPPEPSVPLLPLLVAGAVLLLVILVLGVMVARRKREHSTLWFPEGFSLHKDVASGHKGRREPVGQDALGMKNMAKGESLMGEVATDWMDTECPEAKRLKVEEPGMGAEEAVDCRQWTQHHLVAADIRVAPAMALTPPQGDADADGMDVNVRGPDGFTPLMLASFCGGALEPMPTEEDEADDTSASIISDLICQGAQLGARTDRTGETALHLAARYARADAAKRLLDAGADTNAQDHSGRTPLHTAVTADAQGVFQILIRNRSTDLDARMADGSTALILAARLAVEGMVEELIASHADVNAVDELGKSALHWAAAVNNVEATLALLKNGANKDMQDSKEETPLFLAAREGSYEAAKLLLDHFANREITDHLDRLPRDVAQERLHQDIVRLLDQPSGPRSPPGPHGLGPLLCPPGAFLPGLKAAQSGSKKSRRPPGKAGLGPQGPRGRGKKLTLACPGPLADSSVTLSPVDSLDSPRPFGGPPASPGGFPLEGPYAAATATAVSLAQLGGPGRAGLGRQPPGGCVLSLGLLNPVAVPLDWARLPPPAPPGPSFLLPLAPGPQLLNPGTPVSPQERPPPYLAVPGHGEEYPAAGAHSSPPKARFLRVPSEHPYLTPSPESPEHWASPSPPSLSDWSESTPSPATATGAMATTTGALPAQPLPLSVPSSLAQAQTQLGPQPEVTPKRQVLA

Turning to `CCCNC(=O)OC[C@H]1O[C@H](c2ccccc2)C=C[C@@H]1Oc1ccc(OC)cc1`, the composite z-score was -0.0125 in [1]; 0.361 in [5]; -0.0916 in experiment [7]; -0.234 in experiment [8]; -0.124 in experiment [9]; -0.146 in [10]. Further, the composite z-score in experiment [11] was -0.361; in [12] it was -0.377; in [13], -0.396; in experiment [15], 0.0708; in experiment [16], -0.0811; in experiment [17], 0.424. The composite z-score in experiment [18] was 0.108; in experiment [19], -0.0332; in experiment [20] it was -0.339. Moreover, the z-score was -0.325 (inactive) in experiment [2]; -0.423 (inactive) in experiment [3]; 0.0199 (inactive) in experiment [4]; 0.806 (inactive) in experiment [6]; -0.0906 (inactive) in [14].
As to `COC(=O)CC=C[C@@H](C)[C@H](OCc1cccc(-c2ccccc2)c1)C1CCCCC1`, the composite z-score in experiment [1] was -0.526; in [5], -0.311; in experiment [7], -0.321; in [8], -0.274; in [9] it was -0.395; in [10] it was -0.27. The composite z-score is -0.632 in experiment [11]; -0.416 in experiment [12]; -0.223 in experiment [13]; -0.127 in [15]; -1.21 in experiment [16]; 0.371 in experiment [17]. Moreover, the composite z-score was determined as 0.736 in experiment [18], 0.352 in experiment [19] and 1.97 in experiment [20]. Moreover, the z-score in [2] is 1.44 (inactive); in experiment [3], -0.915 (inactive); in experiment [4], 1.45 (inactive); in experiment [6], 0.109 (inactive); in [14], -0.102 (inactive).
Regarding `CC(C)CON=C1C[C@@H](O)[C@@H](O)[C@@H]2[C@@H]3C(=O)N(c4ccc(F)cc4F)C(=O)[C@@H]3CC[C@H]12`, the composite z-score was 1.55 in [1]; 1.63 in experiment [5]; -0.304 in [7]; 0.409 in [8]; 1.08 in experiment [9]; -0.0512 in experiment [10]. In addition, the composite z-score in [11] is 0.256; in experiment [12], -0.212; in [13] it was -0.509; in experiment [15], 0.553; in [16], 0.458; in experiment [17], 0.59. Also, the composite z-score in experiment [18] is 0.986; in [19], 0.671; in experiment [20], -0.253. Moreover, the z-score is -0.254 (inactive) in experiment [2]; -0.59 (inactive) in experiment [3]; -0.337 (inactive) in experiment [4]; -0.385 (inactive) in experiment [6]; -0.972 (inactive) in experiment [14].
In the case of `C=Cc1ccc([C@H]2N[C@H](C(=O)O)CC[C@@H]2C)cc1`, the composite z-score in experiment [1] is -1.29; in experiment [5] it was -0.447; in experiment [7], 0.0772; in [8], 0.0295; in experiment [9], 0.417; in [10], -0.0349. Moreover, the composite z-score in [11] is -0.642; in experiment [12] it was 0.178; in experiment [13], 0.02; in [15] it was 0.741; in [16], -0.88; in experiment [17] it was 0.14. Moreover, the composite z-score in [18] stood at 0.505; in [19], 0.723; in [20] it was 0.363. Further, the z-score was -0.382 (inactive) in experiment [2]; -0.261 (inactive) in experiment [3]; -0.676 (inactive) in [4]; 0.58 (inactive) in [6]; 0.0747 (inactive) in experiment [14].
As for `CCOC(=O)[C@H](Cc1ccccc1)NC(=O)CCC1CC(OC(=O)NCc2cccc3ccccc23)CC2(CCCC(COC(=O)NCc3ccccc3)O2)O1` (stereo not given in full), the composite z-score in experiment [1] is 1.04; in experiment [5], 0.728; in experiment [7], -0.0931; in [8] it was 0.547; in experiment [9] it was 0.955; in [10], -0.142. The composite z-score in experiment [11] is 0.388; in [12], -0.208; in experiment [13], -0.285; in [15], 0.286; in [16] it was -0.231; in experiment [17], 0.173. The composite z-score in experiment [18] came out at 0.689; in experiment [19], 0.223; in [20], 0.103. The z-score in experiment [2] was -2.28 (inactive); in [3], -2.51 (inactive); in experiment [4], -0.414 (inactive); in experiment [6], -1.42 (inactive); in experiment [14], -2.41 (inactive).
